From PubChem BioAssay
MITF TRPM1 inh: MITF TRPM1 promoter inhibition in SK-MEL-5 cells; actives 0.83% (n = 330,000); inhibition, % at 12.5 µM; SK-MEL-5 TRPM1 promoter luciferase, 24 h;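 active = mean inhibition across replicates of 60% or more, whatever share of single replicates reaches that level; inconclusive = some that reach 60%, reason not given; inactive = mean inhibition across replicates below 60%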
EBV LMP1 NFkB: reduces LMP1-driven NF-kappaB luciferase signal. inhibition, % at 12.5 µM. LMP1-induced NF-kappaB luciferase reporter cells, luminescence. actives 0.69% (n = 350,000). AID 504558; in the data active = inhibition above about 41%; inconclusive = no clear call, values can overlap the other calls
Wnt bcat act: Wnt/beta-catenin pathway activation. Wnt/beta-catenin reporter cell assay, activator, plate reader. activation, % at 9.35 µM. actives 1.2% (n = 300,000). AID 743398; in the data active = activation above about 30%, passing the limit was not always enough; inconclusive = no clear call, values can overlap the other calls
esBAF inh: SWI/SNF esBAF complex inhibition; reporter increase, % at 12.5 µM; actives 2% (n = 350,000); mouse ES cells, Bmi1-luciferase knock-in reporter, 24 h; 100% = twice the neutral-well signal; in the data active = activation above about 40%; inconclusive = no clear call, values can overlap the other calls;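 note: a rise in the Bmi1 reporter signal indicates esBAF inhibition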
Statin myotox sup: protects C2C12 myotubes from simvastatin toxicity; ATP luminescence, 48 h; scaled: DMSO 0, geranylgeraniol control 100; rescue of ATP level, % at 7.49 µM; actives 0.78% (n = 330,000); AID 602340;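 active = mean ATP rescue above about 67%, or every replicate alone reaching that limit, limit read from the data, passing the limit was not always enough; inconclusive = no clear call, values can overlap the other calls; inactive = mean under the limit and some replicate under it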;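 note: myotubes were challenged with 10 µM simvastatin during compound exposure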
MITF act: increases MITF-driven TRPM1 promoter luciferase signal. actives 0.75% (n = 300,000). activation, % at 12.5 µM. AID 588334. SK-MEL-5 TRPM1-promoter luciferase, 24 h; % of positive control, neutral wells = 0;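 active = mean activation of at least 80% with every replicate also reaching 80%; inconclusive = mean reaches 80% but some replicate falls short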
A number is an active result; 0 = inactive; ? = inconclusive; - = no result shown; ! = a repeat was not active. Only some compounds are listed: those with a hit (about 4% of all), similar ones and a draw of the others.

SMILES | MITF TRPM1 inh | EBV LMP1 NFkB | Wnt bcat act | esBAF inh | Statin myotox sup | MITF act
CSc1ccccc1-c1nnc(-c2ccccc2)o1 | 0 | 0 | - | 43 | 0 | 0
C[C@H](CO)N1C[C@H](C)[C@H](CN(C)Cc2ccc(-c3ccccc3)cc2)Oc2c(NC(=O)Nc3cccc4ccccc34)cccc2C1=O | - | - | - | 0 | - | -
Cc1ccccc1-n1ncc2c([N+](=O)[O-])cc([N+](=O)[O-])cc21 | 67.0 | 0 | - | 0 | 0 | 0
COc1ccccc1C1C(C(=O)NCc2ccccc2)=C(C)Nc2ncnn21 (stereo not drawn) | 0 | 0 | 0 | - | - | -
O=C(Nc1ccc(NC(=O)c2ccco2)nc1)c1ccco1 | 0 | 45.2 | 0 | - | - | 0
O=C(Nc1cnn(Cc2ccccc2)c1)c1cc2nc(-c3ccco3)cc(C(F)(F)F)n2n1 | 0 | 0 | 0 | 0 | 125 | 0
NC(=O)c1ccsc1NC(=O)c1cccs1 | 0 | 0 | 0 | 46.8 | 0 | 0
C(=N\n1cnnc1)/c1ccccc1OCCOc1ccccc1 | 0 | 0 | 0 | 61.3 | 0 | 0
Cc1ccc(S(=O)(=O)Nc2ccc3c(c2)CC(=O)N([C@H](C)CO)C[C@H](C)[C@@H](CN(C)Cc2ccc(Cl)c(Cl)c2)O3)cc1 | - | - | - | 0 | 145 | -
CCOC(=O)c1cnc(Nc2nc3ccccc3o2)nc1CSc1nnc(C)s1 | 0 | 0 | 0 | 0 | 0 | 0
CC1=C(C(=O)Nc2ccc(CC(=O)NCc3ccccc3C)cc2)SCCO1 | 0 | 0 | 0 | 49 | 0 | 0
O=C(C[C@@H]1CC[C@@H](NC(=O)c2cccc(F)c2)[C@H](CO)O1)NCc1ccccc1 | - | - | - | 0 | 0 | -
Cc1ccccc1C(=O)N1CC(=O)Nc2ccc(F)cc2C1c1ccccc1 (stereo not drawn) | 0 | 0 | 0 | 0 | 0 | 0
N#Cc1ccc(-c2cccnc2)nc1SCC(=O)c1ccccc1 | 0 | 0 | 0 | 62.8 | 0 | -
C[C@H](CO)N1C[C@H](C)[C@H](CN(C)C(=O)c2cccc(F)c2)Oc2ncc(C#CCN(C)C)cc2C1=O | - | - | - | 0 | 0 | -
O=C(COc1ccccc1-c1ccccc1)N/N=C/c1cccc2ccccc12 | 0 | 0 | - | 0 | 0 | 0
Nc1nc2ccccc2n1/N=C/c1ccc([N+](=O)[O-])s1 | 66 | 0 | - | - | - | 0
COCC1CCCN(C(=O)c2ccc3nc(Cc4cccc(Cl)c4)oc3c2)C1 (stereo not drawn) | 0 | 0 | 0 | 70 | 0 | 0
CC1CCc2nc(NC(=O)c3ccc(N4C(=O)CCC4=O)cc3)sc2C1 (stereo not drawn) | 0 | 0 | 0 | 0 | 0 | 0
Cn1c(N)c(C(=O)COC(=O)Cc2ccc(F)cc2)c(=O)n(C)c1=O | 0 | 0 | 0 | 0 | 0 | 0
CC(CC(=O)Nc1ccc2c(c1)OCCO2)c1ccccc1 (stereo not drawn) | 0 | 0 | 56 | 55 | 0 | -
COc1ccccc1C(=O)NCC(=O)OC(C)C(=O)N(C)C1CCCCC1 (stereo not drawn) | 0 | 0 | 0 | 0 | 0 | 0
NS(=O)(=O)c1ccc(CCNC(=O)c2ccc(Cl)c(S(=O)(=O)N3CCCCC3)c2)cc1 | 0 | 0 | 0 | 0 | 0 | 0
CO/N=C/c1ccc(Sc2ccccc2)c([N+](=O)[O-])c1 | 0 | 0 | - | 0 | 0 | 0
CCc1nc2oc3ccccc3c(=O)c2c(=O)n1-c1ccc(C)cc1 | - | - | 44 | - | - | -
SMILES | MITF TRPM1 inh | EBV LMP1 NFkB | Wnt bcat act | esBAF inh | Statin myotox sup | MITF act
CC(=O)OCC1OC(Nc2cccc(C)c2)C(OC(C)=O)C(OC(C)=O)C1OC(C)=O (stereo not drawn) | 0 | 53 | 0 | - | - | 0
Cc1ccc(NC(=O)CN2C(=O)C3C4C=CC(C4)C3C2=O)cc1 (stereo not drawn) | 0 | 0 | 0 | - | - | 0
COc1ccccc1NC(=O)c1ccc(COc2ccccc2OC)o1 | 0 | 0 | 0 | 0 | 0 | 0
CC(C)(C)c1ccc(C(=O)N2CCCC2)s1 | 0 | 0 | 0 | 46.6 | 0 | 0
CCCCn1c(N)c(N(CC(C)C)C(=O)c2cc(-c3ccc(F)cc3)nc3ccccc23)c(=O)[nH]c1=O | 0 | 0 | 0 | 0 | 0 | 0
COc1ccc(-n2nc(C(=O)NCC(=O)N3CCN(c4ccccc4)CC3)c3ccccc3c2=O)cc1OC | 0 | 0 | 0 | 45 | 0 | 0
O=C(N/N=C/c1ccccc1)c1cccc2ccccc12 | 0 | 0 | 0 | - | - | 0
COc1ccc(NC(=O)Cn2nc3n(c2=S)CCC3)cc1 | 0 | 0 | 0 | 0 | 100 | -
Fc1ccc(-c2csc(Nc3ccccn3)n2)cc1 | 0 | 0 | 0 | 0 | 154.1 | -
Cc1ccc(CSCC(=O)Nc2ccc3c(c2)OCO3)cc1 | 0 | 0 | 0 | 0 | 103 | 0
CN1CCN(C(=S)NC(=O)c2ccc(C(C)(C)C)cc2)CC1 | 0 | 0 | 0 | - | - | 0
COc1cccc(/C=N\NC(=O)Cn2nnc3ccccc32)c1O | 0 | 0 | 0 | - | - | 0
CCN1C(=O)C(CC(=O)Nc2ccc(OC)cc2)N(CCCN2CCN(c3ccc(F)cc3)CC2)C1=S (stereo not drawn) | 0 | 0 | 0 | 0 | 0 | 0
Cc1ccc(NC(=S)NNC(=S)Nc2ccc(C)cc2)cc1 | 0 | 0 | 0 | - | 0 | 0
Cc1cccc(NC(=O)COc2ccc3c(c2)CCC3)n1 | 0 | 0 | 0 | 0 | 0 | 101
CCCc1nc2oc3ccccc3c(=O)c2c(=O)n1-c1ccc(C)cc1 | - | - | 49 | - | - | -
Cc1ccc2c(c1)C1(C(=O)N2)N2CCCC2C(C(=O)c2ccc3ccccc3c2)C12C(=O)Nc1ccccc12 (stereo not drawn) | 0 | 0 | 0 | 50! | 0 | 0
Cc1ccc(-c2nc(NCCCO)c3ccccc3n2)cc1 | 0 | 0 | 0 | 0 | 0 | -
Cc1ccc(C(=O)Nc2ccc3ccccc3n2)cc1 | 0 | 0 | 35.7 | 0 | 0 | 0
Cc1ccc(S(=O)(=O)NCC[C@@H]2CC[C@@H](NC(=O)Nc3cccc(F)c3)[C@H](CO)O2)cc1 | - | - | - | 0 | 0 | -
COC(=O)C1=C(C)NC(=O)C1(Nc1ccc(Cl)cn1)C(F)(F)F (stereo not drawn) | 0 | 0 | 0 | 0 | 0 | 0
Cc1ccc(NC(=O)/C=C/C(=O)O)c(NC(=O)c2ccccc2)c1 | 0 | 0 | 0 | 0 | 0 | 0
C[C@@H]1CCCCO[C@H](CN(C)Cc2ccncc2)[C@@H](C)CN([C@H](C)CO)C(=O)c2cc(N(C)C)ccc2O1 | - | - | 0 | 0 | 0 | -
CC(=O)Nc1cccc(C)c1 | 0 | 0 | 0 | 0 | 0 | 0
COc1cc(F)ccc1-c1cc(C(=O)NCc2cccc(Cl)c2)[nH]n1 | - | - | 0 | 0 | 0 | -
SMILES | MITF TRPM1 inh | EBV LMP1 NFkB | Wnt bcat act | esBAF inh | Statin myotox sup | MITF act
CC(C)(C)c1ccc(C(=O)Nc2sc3c(c2C(=O)O)CCC3)cc1 | 66 | 0 | 0 | 0 | 0 | 0
COc1cc2c(cc1OC)C(=O)N(C)CC2 | 0 | 0 | 0 | 0 | 0 | 0
Cc1ccn2cc(-c3cccc(S(=O)(=O)N4CC(C)OC(C)C4)c3)nc2c1 (stereo not drawn) | 0 | 0 | 0 | 0 | 0 | 0
CC(C)NC(=O)N1C[C@H]2[C@@H](c3ccccc31)[C@@H](CO)N2C(=O)c1cccnc1 | - | - | - | 0 | 0 | -
N=c1n(CC(=O)c2ccc([N+](=O)[O-])cc2)c2ccccc2n1Cc1ccc(Cl)cc1 | 92 | 0 | - | - | - | 0
COc1ccc2[nH]c(=O)c(-c3nnn(-c4ccc(F)cc4)n3)cc2c1 | 0 | 0 | 0 | 0 | 0 | 0
Cc1ccn2cc(-c3cccc(S(=O)(=O)N4CCCC4)c3)nc2c1 | 0 | 0 | 0 | 47 | 0 | 0
Cc1ccccc1OCC(O)Cn1nnc2ccccc21 (stereo not drawn) | 0 | 0 | - | 65 | 0 | 0
COc1cc(OC)cc(-c2c(C#Cc3ccsc3)c3cc(-c4cc(OC)c(OC)c(OC)c4)ccc3n2C)c1 | 0 | 89.2 | 0 | 0 | 0 | 0
